This passage reports composite z-score, composite Z-score and z-score results from PubChem BioAssay.

One assay concerns the target Albumin (Bos taurus) (UniProt P02769). The assay is described as follows: compounds binding labelled BSA control protein – biochemical, small-molecule microarray, Alexa647 label, 635/667 nm fluorescence, artefact control for SMM control protein annotation, profiling panel (AID 1118).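 Note: score merges 667 nm emission intensity and signal-to-noise per printed compound spot.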 The following applies: BSA-A647 binding, fluorescence 635 nm, higher = more signal.
The nature of assay [1]: probe aXIP binding to arrayed compounds – biochemical, NeuroSMM set, 635/667 nm fluorescence, primary screen (AID 1119).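 Note: probe is the protein aXip251-270 applied at 1 µg/mL to compound-printed slides; binding of probe to printed compounds measured as 667 nm fluorescence plus signal to noise.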 To be noted: small-molecule microarray, higher = more signal, called active from +8 up or from −8 down.
The nature of assay [2]: probe aNOTCH3 binding on compound microarray – biochemical, small-molecule microarray, 635/667 nm fluorescence, primary screen (AID 1120).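 Note: probe is a biotin-tagged antibody raised against NOTCH3 rather than NOTCH3 protein; score merges spot fluorescence near 667 nm with spot signal to noise.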 The following applies: higher = more signal.
Assay [3] in a line: probe aNOTCH2 binding on compound microarray – biochemical, small-molecule microarray, 635/667 nm fluorescence, primary screen (AID 1121).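 Note: score merges feature fluorescence read at 667 nm with its signal to noise.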 To be noted: higher = more signal.
Assay [4] addresses Carbonic anhydrase 2 (Homo sapiens) (UniProt P00918). The assay is described as follows: compounds binding carbonic anhydrase 2 – biochemical, small-molecule microarray, Alexa647-labelled CAII, profiling panel (AID 1122). The following applies: CAII-A647 binding fluorescence, higher = more signal.
A short description of assay [5]: COS7 lysate on small-molecule microarray, probe aHis, 635 nm (AID 1123).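 Note: z-score combines 667nm fluorescence intensity with signal-to-noise per printed compound spot.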 To be noted: COS7 cell lysate, fluorescence, higher = more signal.
The nature of assay [6]: probe aLAP1 signal on lysate-treated microarray – cell lysate, small-molecule microarray, COS7 lysate, primary screen (AID 1124).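 Note: lysate comes from COS7 cells expressing LAP1 and is applied at 0.3 µg/mL; score merges spot fluorescence near 667 nm with signal-to-noise over triplicate slides.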 The following applies: probe aLAP1, fluorescence, higher = more signal.
The test system of another assay is Sam68 (KHDRBS1). The assay is described as follows: compounds binding KHDRBS1 protein – biochemical, small-molecule microarray, 635 nm fluorescence, primary screen (AID 1125).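 Note: score merges 667 nm channel intensity with signal to noise over triplicate slides.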 The following applies: higher = more signal.
Assay [7] concerns Chordin-like protein 2 (CHRDL2). The assay is described as follows: compounds binding chordin-like 2 – biochemical, small-molecule microarray, 635 nm fluorescence, primary screen (AID 1126).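 Note: printed compound slides probed with Chrdl2 protein at 4 µg/mL for 1 h at 4 C; score merges 667 nm emission intensity with signal to noise over three replicate slides.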 To be noted: fluorescence 635 nm, higher = more signal.
Assay [8] has as its target Concanavalin-A (Canavalia ensiformis) (UniProt P02866). Description: compounds binding concanavalin A lectin – biochemical, small-molecule microarray, Alexa647 label, 635 nm, artefact control for SMM control protein annotation, primary screen (AID 1127).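 Note: z combines 667 nm emission intensity with signal-to-noise across three replicate slides.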 To be noted: ConA-A647 binding fluorescence, higher = more signal.
A short description of assay [9]: compounds binding Alexa647 anti-His antibody – biochemical, small-molecule microarray, 635 nm fluorescence, artefact control for SMM control protein annotation, primary screen (AID 1128).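 Note: score merges feature fluorescence with signal-to-noise for each printed compound spot.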 To be noted: higher = more signal.
Assay [10] has as its system Human papillomavirus type 1a E7 protein (residues 1-88). Description: HPV1a E7 small-molecule binders, primary screen, biochemical, small-molecule microarray, residues 1-88, 635 nm (AID 1129). The following applies: small-molecule microarray binding, fluorescence 635 nm; higher = more signal.
For assay [11], the target named is Focal adhesion kinase 1 (Homo sapiens) (UniProt Q05397). The assay is described as follows: PTK2 protein binding on printed compound slides – biochemical, small-molecule microarray, 635/667 nm fluorescence, BSA, DTT, primary screen (AID 1130).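 Note: composite of spot emission at 667 nm and signal to noise over triplicate slides.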 The following applies: 635 nm fluorescence, higher = more signal.
Focal adhesion kinase 1 (Homo sapiens), sequence (Q05397 whole entry, looked up): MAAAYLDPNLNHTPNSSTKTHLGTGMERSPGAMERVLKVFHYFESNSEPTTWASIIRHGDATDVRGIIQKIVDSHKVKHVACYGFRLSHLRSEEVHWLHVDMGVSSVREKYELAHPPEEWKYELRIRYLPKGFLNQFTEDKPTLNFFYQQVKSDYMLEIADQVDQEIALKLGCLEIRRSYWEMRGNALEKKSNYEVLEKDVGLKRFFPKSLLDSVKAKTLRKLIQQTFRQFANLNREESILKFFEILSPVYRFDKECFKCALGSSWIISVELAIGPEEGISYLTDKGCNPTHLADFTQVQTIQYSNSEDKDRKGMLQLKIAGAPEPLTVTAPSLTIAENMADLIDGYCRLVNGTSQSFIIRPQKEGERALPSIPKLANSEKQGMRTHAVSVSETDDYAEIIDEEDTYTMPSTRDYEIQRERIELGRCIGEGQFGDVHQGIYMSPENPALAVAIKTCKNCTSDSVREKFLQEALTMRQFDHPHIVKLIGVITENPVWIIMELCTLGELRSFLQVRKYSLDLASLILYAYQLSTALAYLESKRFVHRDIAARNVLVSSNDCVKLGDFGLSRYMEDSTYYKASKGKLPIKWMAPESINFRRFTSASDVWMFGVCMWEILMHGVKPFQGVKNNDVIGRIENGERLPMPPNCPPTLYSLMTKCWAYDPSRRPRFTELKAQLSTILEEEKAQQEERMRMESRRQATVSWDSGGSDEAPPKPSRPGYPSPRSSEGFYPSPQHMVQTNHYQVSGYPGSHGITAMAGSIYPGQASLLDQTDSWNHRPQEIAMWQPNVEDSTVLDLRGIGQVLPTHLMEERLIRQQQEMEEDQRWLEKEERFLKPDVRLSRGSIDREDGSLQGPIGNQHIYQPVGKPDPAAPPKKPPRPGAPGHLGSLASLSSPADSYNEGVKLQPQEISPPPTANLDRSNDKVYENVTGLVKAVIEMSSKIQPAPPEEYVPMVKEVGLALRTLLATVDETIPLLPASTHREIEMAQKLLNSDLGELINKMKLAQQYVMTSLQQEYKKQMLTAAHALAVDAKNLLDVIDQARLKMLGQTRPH
Assay [12] concerns Fibrinogen (Alexa647-labelled). The assay is described as follows: Alexa647-fibrinogen binding to printed small molecules – biochemical, small-molecule microarray, 635/667 nm fluorescence, artefact control for SMM control-protein annotation, profiling panel (AID 1131).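 Note: z-score merges 667 nm fluorescence with per-spot signal-to-noise over triplicate slides.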 To be noted: fibrinogen-A647 binding fluorescence, higher = more signal.
Assay [13] has as its target Follistatin (Homo sapiens) (UniProt P19883). The assay is described as follows: FST protein binding to printed compounds – biochemical, small-molecule microarray, 635/667 nm fluorescence, primary screen (AID 1132). The following applies: 635 nm fluorescence, higher = more signal.
In assay [14] the target is Fibroblast growth factor 2 (Homo sapiens) (UniProt P09038). The assay is described as follows: basic fibroblast growth factor binding to printed compounds – biochemical, small-molecule microarray, 635/667 nm fluorescence, primary screen (AID 1133). The following applies: FGF2, fluorescence 635/667, higher = more signal.
Fibroblast growth factor 2 (Homo sapiens), sequence (P09038 whole entry, looked up): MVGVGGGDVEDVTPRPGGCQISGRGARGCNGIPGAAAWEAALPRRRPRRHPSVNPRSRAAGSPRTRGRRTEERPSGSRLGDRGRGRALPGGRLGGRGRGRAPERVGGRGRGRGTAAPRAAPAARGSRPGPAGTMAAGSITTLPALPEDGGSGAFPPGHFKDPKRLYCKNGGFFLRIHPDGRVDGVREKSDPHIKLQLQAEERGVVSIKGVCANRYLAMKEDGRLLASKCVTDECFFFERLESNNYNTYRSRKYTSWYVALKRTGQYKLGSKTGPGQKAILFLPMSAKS
The nature of assay [15]: JC-1 mitochondrial potential readout, lung cancer cells – cell-based, A549, JC-1 fluorescence, basal, 24 h, 100 nL, profiling panel (AID 1138).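 Note: A549 lung adenocarcinoma cells under basal conditions with no added stimulus; test concentration not given here.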 To be noted: higher = more signal.
A further assay deals with Lefty1. The assay is described as follows: Lefty1 protein binding to printed compounds – biochemical, small-molecule microarray, 635/667 nm fluorescence, primary screen (AID 1139). To be noted: fluorescence 635/667, higher = more signal.
Assay [16] concerns wheat germ agglutinin (Triticum aestivum), Alexa647-labelled. The assay is described as follows: Alexa647-WGA lectin binding to printed small molecules – biochemical, small-molecule microarray, 635/667 nm fluorescence, artefact control for SMM control-protein annotation, profiling panel (AID 1140).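 Note: score merges 667 nm feature emission with signal to noise over triplicate slides.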 To be noted: WGA-A647 binding, 635 nm fluorescence, higher = more signal.
In assay [17] the target is Luciferin 4-monooxygenase (Photinus pyralis) (UniProt P08659). Description: inhibition of purified Photinus pyralis luciferase – biochemical, luminescence, purified enzyme, 2006 set, primary screen (AID 1141).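 Note: cell-free assay with purified firefly luciferase at 100 ng per well in PBS; test concentration not given here.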 To be noted: purified firefly luciferase, SteadyGlo luminescence, 30 min; higher = more signal, called active from +8 up or from −8 down.
Luciferin 4-monooxygenase (Photinus pyralis), sequence (P08659 whole entry, looked up): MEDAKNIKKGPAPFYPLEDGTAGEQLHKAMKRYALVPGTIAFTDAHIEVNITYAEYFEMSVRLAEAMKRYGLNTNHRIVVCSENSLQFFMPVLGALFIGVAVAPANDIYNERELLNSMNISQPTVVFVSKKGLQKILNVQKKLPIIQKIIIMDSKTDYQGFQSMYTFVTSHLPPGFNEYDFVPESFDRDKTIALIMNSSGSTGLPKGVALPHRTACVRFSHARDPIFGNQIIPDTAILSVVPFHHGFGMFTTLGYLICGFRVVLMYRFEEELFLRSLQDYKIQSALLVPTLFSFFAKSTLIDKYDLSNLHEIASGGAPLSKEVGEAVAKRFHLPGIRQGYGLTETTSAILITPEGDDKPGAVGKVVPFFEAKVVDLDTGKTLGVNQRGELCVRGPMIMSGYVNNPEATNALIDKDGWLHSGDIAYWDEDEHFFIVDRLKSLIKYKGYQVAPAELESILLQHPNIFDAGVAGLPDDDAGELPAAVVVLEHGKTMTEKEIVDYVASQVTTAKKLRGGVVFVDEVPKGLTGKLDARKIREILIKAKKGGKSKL

The source made the active and inactive calls.

Follistatin (Homo sapiens), sequence (P19883 whole entry, looked up): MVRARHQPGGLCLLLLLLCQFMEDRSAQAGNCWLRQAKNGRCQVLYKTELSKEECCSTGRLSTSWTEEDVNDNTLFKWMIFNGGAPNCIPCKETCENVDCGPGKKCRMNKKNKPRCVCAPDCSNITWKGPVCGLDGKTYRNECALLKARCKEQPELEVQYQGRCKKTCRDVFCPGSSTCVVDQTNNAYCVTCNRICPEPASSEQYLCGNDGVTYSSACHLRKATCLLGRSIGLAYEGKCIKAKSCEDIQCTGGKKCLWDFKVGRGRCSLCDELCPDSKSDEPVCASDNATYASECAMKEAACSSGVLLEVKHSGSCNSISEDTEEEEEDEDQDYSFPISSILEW
Concanavalin-A (Canavalia ensiformis), sequence (P02866 whole entry, looked up): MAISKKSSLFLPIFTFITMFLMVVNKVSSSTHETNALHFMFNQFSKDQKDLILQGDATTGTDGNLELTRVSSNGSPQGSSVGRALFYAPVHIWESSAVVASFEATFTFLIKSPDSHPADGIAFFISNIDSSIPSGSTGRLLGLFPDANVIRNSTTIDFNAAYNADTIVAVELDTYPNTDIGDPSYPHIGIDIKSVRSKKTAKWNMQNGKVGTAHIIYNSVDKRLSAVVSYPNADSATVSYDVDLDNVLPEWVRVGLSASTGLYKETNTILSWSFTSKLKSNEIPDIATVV
Albumin (Bos taurus), sequence (P02769 whole entry, looked up): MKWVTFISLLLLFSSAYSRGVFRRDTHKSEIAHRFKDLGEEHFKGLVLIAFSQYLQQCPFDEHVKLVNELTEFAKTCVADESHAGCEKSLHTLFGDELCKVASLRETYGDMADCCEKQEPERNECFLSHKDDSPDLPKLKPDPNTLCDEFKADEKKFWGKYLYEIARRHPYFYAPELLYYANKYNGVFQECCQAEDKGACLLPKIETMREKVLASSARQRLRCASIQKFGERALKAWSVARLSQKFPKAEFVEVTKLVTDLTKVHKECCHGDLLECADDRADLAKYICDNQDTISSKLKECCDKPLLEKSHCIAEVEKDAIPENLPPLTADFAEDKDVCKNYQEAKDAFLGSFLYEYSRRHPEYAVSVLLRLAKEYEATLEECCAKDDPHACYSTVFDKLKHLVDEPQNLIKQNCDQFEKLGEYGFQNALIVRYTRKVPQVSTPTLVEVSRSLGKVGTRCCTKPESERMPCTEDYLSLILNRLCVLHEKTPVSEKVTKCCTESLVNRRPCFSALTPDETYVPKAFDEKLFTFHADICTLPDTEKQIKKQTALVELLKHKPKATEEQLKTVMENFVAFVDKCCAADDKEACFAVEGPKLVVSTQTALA

As for `COc1cccc(/C=C(\C#N)C(=O)Nc2c(C)n(C)n(-c3ccccc3)c2=O)c1`, the composite z-score with Albumin (Bos taurus) was 0.998; in assay [2] it was -0.053; in assay [3], -0.0454; in [4], 0.767; in assay [5], 0.366; in assay [6], -0.0921. The composite z-score with Sam68 (KHDRBS1) is 0.949; in assay [7], -0.194; in assay [8], 1.14; in [9] it was 0.352; in assay [10], 0.0072; in [11] it was 0.268. The composite z-score stood at 0.85 in assay [12]; 0.346 in assay [13]; 0.365 in assay [14]; 0.363 in the assay on Lefty1; 0.713 in assay [16]. In addition, the composite Z-score in [1] is -0.359 (inactive). Further, the results for the z-score in [15] and in assay [17] were 0.697 and 0.109 (inactive), respectively.
`O=C(CS)NCCCCCCNC(=O)[C@@H]1C[C@@H]2C(=O)NCC(=O)N2[C@@H]1c1ccc(O)cc1`: the composite z-score is 0.166 in the assay with Albumin (Bos taurus); -0.397 in [2]; -0.183 in assay [3]; 0.68 in assay [4]; 2.94 in [5]; -0.136 in assay [6]. The composite z-score was -0.477 in the assay with Sam68 (KHDRBS1); -0.134 in assay [7]; -0.434 in assay [8]; 2.52 in assay [9]; -0.41 in [10]; 0.0509 in assay [11]. Also, the composite z-score is -0.975 in [12]; 0.526 in assay [13]; 1.18 in assay [14]; -0.628 in the assay on Lefty1; -0.498 in assay [16]. The composite Z-score in [1] is 0.549 (inactive). The z-score in [15] was 0.601; in assay [17], -1.38 (inactive).
With `CO[C@H]1O[C@H](CO)[C@@H](OC(=O)CCc2ccccc2)[C@H](OC(=O)c2cc3ccccc3[nH]2)[C@H]1OC(=O)c1cc2ccccc2[nH]1`, the composite z-score with Albumin (Bos taurus) was 0.777; in assay [2] it was -0.0284; in assay [3], -0.223; in assay [4], 0.68; in assay [5], 0.78; in assay [6], -0.206. Besides, the composite z-score in the assay with Sam68 (KHDRBS1) was determined as 1.22; in assay [7], 0.453; in [8], 1.09; in assay [9], 1.37; in [10] it was 1.01; in assay [11] it was 0.332. Further, the composite z-score was found to be 0.824 in assay [12]; 1.26 in [13]; 1.31 in assay [14]; 0.845 in the assay with Lefty1; 0.726 in assay [16]. For the same compound, the composite Z-score in assay [1] was -0.134 (inactive). Moreover, the z-score in assay [15] is -0.201; in assay [17], -0.105 (inactive).
Take `NC(=O)NCC#Cc1ccc2c(c1)[C@]1(C(=O)N2)[C@H](C(=O)N2CCN(c3ncccn3)CC2)[C@H]2C(=O)O[C@H](c3ccccc3)[C@H](c3ccccc3)N2[C@@H]1c1ccc(OCCO)cc1`: the composite z-score with Albumin (Bos taurus) is 0.003; in assay [2], 0.127; in [3], -0.084; in assay [4], 0.236; in assay [5], 0.944; in assay [6] it was 0.241. Further, the composite z-score in the assay with Sam68 (KHDRBS1) was determined as 0.982; in assay [7] it was 0.106; in assay [8] it was 0.972; in assay [9], 0.0543; in [10], 0.805; in assay [11], 0.0827. In addition, the composite z-score stood at 0.717 in [12]; 1.33 in assay [13]; 0.517 in assay [14]; 0.406 in the assay with Lefty1; 0.276 in [16]. Also, the composite Z-score in assay [1] was 0.17 (inactive). In addition, the z-score was -1.18 in [15] and -0.437 (inactive) in assay [17].
In the case of `COC(=O)C1=CC(CCCO)=CC(C)N(Cc2cccc(OC(F)(F)F)c2)C=C1C(=O)OC` (stereo not given), the composite z-score in the assay with Albumin (Bos taurus) was 1.03; in [2], 0.147; in [3], -0.0743; in assay [4], 0.8; in [5], 2.63; in assay [6], 0.348. Further, the composite z-score is 1.27 in the assay with Sam68 (KHDRBS1); -0.595 in assay [7]; 0.355 in assay [8]; 0.178 in assay [9]; 0.702 in assay [10]; 0.955 in [11]. Further, the composite z-score was -0.269 in assay [12]; -0.278 in assay [13]; -0.807 in assay [14]; -0.0105 with Lefty1; 1.11 in assay [16]. Also, the composite Z-score in [1] is -0.288 (inactive). Further, the z-score is 0.142 in assay [15] and 0.347 (inactive) in assay [17].
